Reference: PubChem BioAssay (NCI)
This is part of a sample that, as a whole, favours compounds with a hit. Of some 79,000 tested, about 15% had one in any assay. No stated cut-off is given here; in the data, active means growth inhibition above about 70%; inactive means the rest.

Assays:
[1] = NCI Yeast Anticancer Drug Screen. Data for the rad50 strain (AID 155);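 further: 0% = growth of vehicle-only cultures of the same strain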; conditions: S. cerevisiae rad50 strain growth inhibition; at 50.0 µM; stronger effect = higher value
Procedure, shortened: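 Relative growth inhibition (compound vs vehicle) was measured in yeast with a defined repair-gene alteration.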

[2] = NCI Yeast Anticancer Drug Screen. Data for the mec2-1 strain (AID 157); conditions: S. cerevisiae mec2-1 strain, at 50.0 µM, stronger effect = higher value
Procedure, shortened: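 Strain: mec2-1 (DNA repair/cell cycle alteration). Compound exposure, then growth measured; inhibition expressed relative to vehicle.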

[3] = NCI Yeast Anticancer Drug Screen. Data for the sgs1 mgt1 strain (AID 161);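 further: 0% = growth of cultures given vehicle only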; conditions: S. cerevisiae sgs1 mgt1 strain, at 50.0 µM, stronger effect = higher value
Procedure, shortened: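 Read-out: growth inhibition vs vehicle controls. Cells: mutant yeast strain deficient in DNA damage repair.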

[4] = NCI Yeast Anticancer Drug Screen. Data for the cln2 rad14 strain (AID 165);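 further: 0% = growth equal to vehicle treated cultures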; conditions: S. cerevisiae cln2 rad14 strain, at 50.0 µM, stronger effect = higher value
Procedure, shortened: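 Compounds are applied to the cln2 rad14 yeast strain, and growth is then compared with that of vehicle-treated cultures to give inhibition.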

[5] = NCI Yeast Anticancer Drug Screen. Data for the bub3 strain (AID 167); conditions: S. cerevisiae bub3 mutant strain, at 50.0 µM, stronger effect = higher value
Procedure, shortened: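 Screening used yeast with an engineered genetic alteration affecting cell cycle control. Compound-exposed cultures were compared with vehicle cultures, and reduced growth was taken as inhibition.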

[6] = NCI Yeast Anticancer Drug Screen. Data for the mlh1 rad18 strain (AID 175); conditions: S. cerevisiae mlh1 rad18 strain growth inhibition; at 50.0 µM; stronger effect = higher value
Procedure, shortened: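 Read-out is yeast growth inhibition, calculated against vehicle-only controls. The compound was applied to a strain engineered with DNA damage repair alterations.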

Measured: growth inhibition

CC(C)(C)OC(=O)NC(Cc1ccccc1)OCc1ccccc1 (configuration not stated)
inactive: [1] -11.3% | [2] -25.2% | [3] -0.05% | [4] 11.8% | [5] -15.4% | [6] -19.7%

COC(=O)CCS/C=C/C(=O)O
inactive: [1] 11.1% | [2] -8.6% | [3] -2.4% | [4] -34.4% | [5] 4.25% | [6] 4.35%

OCCN(Cc1ccccn1)Cc1ccccn1
inactive: [1] 14% | [2] -3.7% | [3] 36.2% | [4] 11.2% | [5] 8.4% | [6] 9%

Cn1c(=O)c2[nH]c(N(CCO)CCO)nc2n(C)c1=O
inactive: [1] 7.75% | [2] 9.95% | [3] 23.9% | [4] 21.9% | [5] -2.3% | [6] 15.1%

CC(C)(C)c1ccc(O)c(C(O)c2cccnc2)c1 (configuration not stated)
inactive: [1] 18.7% | [2] 16.6% | [3] 16.5% | [4] 13.9% | [5] 29.8% | [6] 39.2%

O=C(N=C1C(=O)C2(CCCCC2)C2(N=C(c3ccccc3)OC2=O)C12CCCCC2)c1ccccc1 (configuration not stated)
inactive: [1] 11.8% | [2] 8.75% | [3] 9.35% | [4] -5.05% | [5] -2.35% | [6] 14.5%

COc1cc(CNC(=O)NCCCl)cc(OC)c1OC
inactive: [1] -5.55% | [2] 1.2% | [3] -3.2% | [4] -3.45% | [5] -1% | [6] 2.7%

O=C1CSC(c2cccc(O)c2O)N1c1nncs1 (configuration not stated)
inactive: [1] 1.35% | [2] 0.25% | [3] 1.85% | [4] -6.9% | [5] 5.9% | [6] -5.35%

COCCCC12C=C(OC)C(=O)C=C1OC(c1cc(OC)c(OC)c(OC)c1)C2C (configuration not stated)
inactive: [1] 0% | [2] -13.1% | [3] -36% | [4] -18% | [5] -32.5% | [6] -14.5%

O=S(=O)(O)C(O)c1ccncc1 (configuration not stated)
inactive: [1] -38.2% | [2] -41% | [3] -6.15% | [4] -1.8% | [5] -4.25% | [6] -22.7%

CN(C)c1ccc2c(c1)C(O)c1ccccc1-2 (configuration not stated)
inactive: [1] -7.3% | [2] -6.55% | [3] 1.1% | [4] -0.65% | [5] 19.4% | [6] 0.7%

O=C(NC1CCCN1C(=O)/C=C\c1ccccc1)OCc1ccccc1 (configuration not stated)
inactive: [1] -8.95% | [2] -4.95% | [3] -13.7% | [4] -62.5% | [5] 0.6% | [6] -12.3%

CC1CCCNC1C (configuration not stated)
inactive: [1] -21% | [2] -24.1% | [3] -11.1% | [4] -29% | [5] -3.25% | [6] 8.25%

CN(N=O)C(=O)NC(CCCCNC(=O)OCc1ccccc1)C(=O)OCc1ccccc1 (configuration not stated)
inactive: [1] 5.95% | [2] -10.1% | [3] -2.8% | [4] -22.4% | [5] 11.6% | [6] -11.2%

N=C(N)SCCC(=O)CCSC(=N)N
inactive: [1] 27.9% | [2] 18.6% | [3] 33.6% | [4] 32.2% | [5] 15.6% | [6] -2.75%

Cc1c(-c2ccc(Cl)cc2)n[nH]c1-c1[nH]nc(-c2ccc(Cl)cc2)c1C
inactive: [1] -2.3% | [2] -1.95% | [3] -26.1% | [4] 3.75% | [5] -11.4% | [6] -1.9%

OC(Cc1ccc2ccccc2n1)(C(F)(F)Cl)C(F)(F)Cl
inactive: [1] -39% | [2] -55.2% | [3] -10.7% | [4] -9.7% | [5] -4.45% | [6] -31.1%

CCOC(=O)C(Nc1cc([N+](=O)[O-])ccc1C(=O)N1CCCCC1)(C(=O)OCC)N1CCCCC1
inactive: [1] 4.6% | [2] 12.8% | [3] 13.8% | [4] 3.8% | [5] 0.2% | [6] 15%

CCOP(C)(=O)/C(Cc1ccc(OC)c(OC)c1)=N\O (configuration not stated)
inactive: [1] -21.4% | [2] -22.8% | [3] -14.8% | [4] 10.4% | [5] 23% | [6] -17.2%

CC1CC(=O)C(CC(=O)O)[C@H]1C(C(=O)C(=O)Nc1cc(Cl)ccc1Cl)[N+](=O)[O-] (some centres not stated)
inactive: [1] 1.45% | [2] -11.3% | [3] -10.1% | [4] 14.7% | [5] -13.3% | [6] -2%

Cc1ccc(S(=O)(=O)CCN2CCCC2)cc1
inactive: [1] -3.85% | [2] -14.7% | [3] -5.6% | [4] -47.2% | [5] 7.95% | [6] -9.55%

Nc1c(Br)c(Br)cc2c1-c1ccc(Br)cc1C2
inactive: [1] 8.2% | [2] 3.75% | [3] -2.65% | [4] 8.75% | [5] 7.9% | [6] -4.7%

Nc1nc2c(nc(Br)n2C2OC(CO)C(O)C2O)c(=O)[nH]1 (configuration not stated)
inactive: [1] -2.05% | [2] -1.6% | [3] 0.95% | [4] -8.4% | [5] 1.8% | [6] -9.65%

O=C(c1ccc(Cl)cc1)C(C(c1ccccc1[N+](=O)[O-])N1CCCCC1)N1CCCCC1 (configuration not stated)
inactive: [1] -15.1% | [2] -0.3% | [3] -10.4% | [4] -30.8% | [5] -23.6% | [6] 2.15%

O=C(O)c1cc(C2CCCC2)nc2ccccc12
inactive: [1] 4.6% | [2] 17% | [3] -5.25% | [4] -6% | [5] -13.2% | [6] 6.85%

CCC(C)NC(=O)c1ccccc1C (configuration not stated)
inactive: [1] 6.25% | [2] -2.75% | [3] -3.2% | [4] -10.2% | [5] 8.15% | [6] -0.2%

CN1C2C=CC(=O)C1C1C(=O)N(c3ccccc3)C(=O)C12 (configuration not stated)
inactive: [1] 25.2% | [2] 45.1% | [3] 54% | [4] 31.4% | [5] 23.8% | [6] 27.1%

O=C(NC(=O)c1ccccc1[N+](=O)[O-])Nc1ccc(Oc2ncc(Cl)cn2)c(C(F)(F)F)c1
inactive: [1] 17.1% | [2] -23.6% | [3] 7.4% | [4] -17.1% | [5] 0.5% | [6] -54.6%

Oc1cc2c(c3c(O)c4ccccc4c(O)c13)=NC1CCCCC1N=2 (configuration not stated)
inactive: [1] 6.25% | [2] 9.6% | [3] 20.6% | [4] 7.6% | [5] 15.3% | [6] 40%

Nc1cn[nH]c(=O)n1
inactive: [1] -3.6% | [2] 20.6% | [3] 2% | [4] 13.3% | [5] 10.4% | [6] 2.7%

CCOC(=O)c1ccncc1
inactive: [1] 23.6% | [2] -0.95% | [3] 21.7% | [4] -4.4% | [5] -1.5% | [6] 6.4%

COC1(c2ccc(C)cc2)c2cccc3cccc(c23)C1(O)c1ccc(C)cc1 (configuration not stated)
inactive: [1] 18.6% | [2] 15.6% | [3] 12% | [4] 21.6% | [5] -4.15% | [6] 9.9%

[N-]=[N+]=Nc1ccnc2c(C(F)(F)F)cccc12
inactive: [1] -19.9% | [2] -18.1% | [3] -8% | [4] -60.2% | [5] -14.3% | [6] -2.45%

CC(=O)OCC1OC(n2c(-c3ccc(Cl)cc3)cc(-c3ccccc3)c(C#N)c2=S)C(OC(C)=O)C(OC(C)=O)C1OC(C)=O (configuration not stated)
inactive: [1] 20.6% | [2] -9.25% | [3] 6.5% | [4] 2.8% | [5] 17.8% | [6] 14.2%

CC(Cl)C(O)C#N (configuration not stated)
inactive: [1] -25.1% | [2] -3.35% | [3] -10.8% | [4] -8.2% | [5] 1.6% | [6] -16.2%

C=CCNC(=O)CCCCCCCC1C(CCCCCCCC)C2(Cl)C(Cl)=C(Cl)C1(Cl)C2(Cl)Cl (configuration not stated)
inactive: [1] 23.6% | [2] -4.6% | [3] 18.2% | [4] -12.2% | [5] 1.75% | [6] 17.8%

COC(=O)C(N)Cc1ccc(O)c(O)c1 (configuration not stated)
inactive: [1] 20.1% | [2] 4.7% | [3] 8.1% | [4] 10.8% | [5] 22.9% | [6] 48.5%
